Pf growth 96h – P. falciparum growth inhibition at 96 hours; Potency, µM (series often up to 28.7 µM), for inactives: at the highest dose activity change, negative = inhibition, most hits filed as inhibitors; P. falciparum luciferase reporter growth, 96 h; 320,000 compounds, 6.9% hits; further: potency means the concentration at half of the fitted maximal effect; on the % scale 0 is the no-effect control and ±100 the full control effect
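Luminescence readout: decreased luciferase signal marks inhibited growth of reporter-expressing P. falciparum in infected red cells (2% hematocrit, 0.05% parasitemia final), exposed to compound two generations (96 h, 37 C, 5% CO2).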
CHX counter – counter-screen for Shiga toxin inhibitors: cycloheximide protein synthesis inhibition. cell reporter, cycloheximide protein synthesis inhibition counterscreen. max response, %. 300,000 compounds, 12% hits. AID 2314; in the data active means max response mostly above about 13%, no sharp cut-off; inactive means mostly below about 14%; further: read at 38.3 µM for the half of the compounds with a filed dose; 0% is about no effect
SARS PLpro yeast – inhibitors of SARS-CoV papain-like protease in yeast. S. cerevisiae expressing SARS-CoV PLpro, growth rescue. Potency, µM (titrated, usually from 32.9 µM), without a hit: top-dose activity, positive = growth rescue, usual class: activators. 330,000 compounds, 0.19% hits; calls by dose curve; further: potency means the concentration at half of the fitted maximal effect; 0% is about no effect; nearly all actives have a fitted effect of over 55% in size
AMA1 RON2 block – disrupts binding of P. falciparum AMA1 to RON2; 360,000 compounds, 0.2% hits; AlphaScreen AMA1-biotinylated RON2 peptide binding; Potency, µM (doses to about 58.2 µM), inactives show at the highest dose activity change, negative = inhibition, actives largely listed as inhibitors;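 further: potency means the concentration at half of the fitted maximal effect; 0% = vehicle wells and -100% = peptide control; nearly all actives have a fitted effect of over 45% in size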
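AMA1 (3D7) with his tag at 25 nM final met compounds first, then biotinylated RON2 peptide at 25 nM; detection used donor plus acceptor beads, 10 µg/mL apiece, read by AlphaScreen after 30 min at room temperature.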
Shiga toxin inh – inhibitors of Shiga toxin in Vero cells | Vero cells, Shiga toxin protein synthesis inhibition reporter | inhibition, % at 38.7 µM | 290,000 compounds, 9.2% hits; in the data active means inhibition mostly above about 28%, no sharp cut-off; inactive means mostly below about 43%; further: 0% is about no effect
Pf growth 48h – inhibits P. falciparum growth in the first generation, 48 h. P. falciparum luciferase growth in erythrocytes, 48 h. Potency, µM (series often up to 28.7 µM), inactives show top-dose activity change, negative = inhibition, usual class: inhibitors. 310,000 compounds, 5.9% hits; further: potency means the concentration at half of the fitted maximal effect; on the % scale 0 is the no-effect control and ±100 the full control effect
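Parasite viability was followed by luminescence of a genomically integrated firefly luciferase. Cultures held 0.1% parasitemia at 2% hematocrit (final), incubated under 5% CO2 at 37 C.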
An asterisk follows results filed as active; [ ] = remark or other dose. Shown are actives, neighbours in structure and some others; about 19% of the full set was active somewhere. Unless noted, the call rests on the fitted dose curve; in most records, active means well fitted curve in the direction sought with a large enough effect; inconclusive means small, poorly fitted or top-dose-only effect, or another doubt; inactive means no such curve, though single readings can be large; an effect the other way counts as inactive or inconclusive.

How did O=c1c(-c2ccc(Br)cc2)coc2c(CN3CCCCC3)c(O)ccc12 do in these assays?
Pf growth 96h: 2.33µM*; CHX counter: -1.0; SARS PLpro yeast: -0.4%; AMA1 RON2 block: -5.6%; Shiga toxin inh: -4.5; Pf growth 48h: 1.65µM*

How did O=C(Nc1cccs1)Nc1c(F)c(F)c(F)c(F)c1F do in these assays?
Pf growth 96h: 89.3%; CHX counter: -2.4; SARS PLpro yeast: 9.1%; AMA1 RON2 block: 20.4%; Shiga toxin inh: -10.4; Pf growth 48h: inconclusive

How did CSc1ccccc1OCc1cc(C(=O)N(C)Cc2nonc2C)no1 do in these assays?
Pf growth 96h: 1.3%; CHX counter: 59.0*; SARS PLpro yeast: -0.9%; AMA1 RON2 block: -3.3%; Shiga toxin inh: 188.9*; Pf growth 48h: -12.3%

Results for O=C(Nc1cccc(C(=O)O)c1)/C(=C\c1cccc([N+](=O)[O-])c1)NC(=O)c1ccc(Br)cc1 ?
AMA1 RON2 block: -3.0%

How did CC1Nc2ncnc(N3CCN(c4ccccc4)CC3)c2N(Cc2ccc(Cl)cc2)C1=O (centres undefined) do in these assays?
Pf growth 96h: 13.1µM*; SARS PLpro yeast: 5.6%; AMA1 RON2 block: -12.4%; Pf growth 48h: 8.28µM*

Results for CC(C)(C)[C@@H]1CCC(=O)N(CC[C@H](N=[N+]=[N-])c2ccccc2)CC1 ?
Pf growth 96h: inconclusive; CHX counter: 12.6*; SARS PLpro yeast: -2.1%; AMA1 RON2 block: -5.1%; Shiga toxin inh: 32.9*; Pf growth 48h: inconclusive

How did CCCCc1nc2c(C)c(N)cnc2n1Cc1cccc([N+](=O)[O-])c1 do in these assays?
Pf growth 96h: inconclusive; CHX counter: -2.4; SARS PLpro yeast: 0.8%; AMA1 RON2 block: 0.9%; Shiga toxin inh: 3.1; Pf growth 48h: -20.0%

How did Cc1ccc(C(=O)CSc2n[nH]c(C)n2)cc1 do in these assays?
Pf growth 96h: 30.7%; CHX counter: 29.9*; SARS PLpro yeast: -0.4%; AMA1 RON2 block: 16.9%; Shiga toxin inh: 85.9*; Pf growth 48h: 0.0%

How did Cc1cccc(NC(=O)Cn2c(O)c(N=NC(N)=S)c3ccccc32)c1 do in these assays?
Pf growth 96h: 14.7µM*; CHX counter: 1.6; SARS PLpro yeast: 1.1%; AMA1 RON2 block: 32.6%; Shiga toxin inh: 3.5; Pf growth 48h: -9.8%

What do the screens show for `CCS(=O)(=O)c1ccc2c(c1)N(S(=O)(=O)c1ccc(Cl)cc1)CC(C(=O)O)O2` (centres undefined)?
Pf growth 96h: -10.8%[5.75 µM]; CHX counter: -2.0; SARS PLpro yeast: -0.8%; AMA1 RON2 block: -13.6%; Shiga toxin inh: -3.8; Pf growth 48h: 7.8%[5.75 µM]

How did O=c1c2ccccc2c(C=Nc2ccc(S(=O)(=O)N3CCCCC3)cc2)c(O)n1-c1ccc(Cl)cn1 do in these assays?
Pf growth 96h: 4.4%; CHX counter: -0.5; SARS PLpro yeast: -3.5%; AMA1 RON2 block: 0.6%; Shiga toxin inh: 6.1; Pf growth 48h: -6.3%

What do the screens show for `COc1ccc(-c2c(C)oc3c(CN4CCN(C)CC4)c(O)ccc3c2=O)cc1`?
Pf growth 96h: inconclusive; CHX counter: -2.4; SARS PLpro yeast: -1.1%; AMA1 RON2 block: 2.5%; Shiga toxin inh: -3.9; Pf growth 48h: -5.3%

What do the screens show for `CCn1cc(C(=O)NC2CCCCCC2)c(=O)c2ccc(C)nc21`?
Pf growth 96h: -5.3%; CHX counter: -1.8; SARS PLpro yeast: 0.2%; AMA1 RON2 block: 14.6%; Pf growth 48h: inconclusive

How did Cc1ccc(S(=O)(=O)NCC(=O)NCCc2c[nH]c3ccccc23)cc1C do in these assays?
Pf growth 96h: inconclusive; CHX counter: -1.8; SARS PLpro yeast: -0.1%; AMA1 RON2 block: -10.1%; Shiga toxin inh: -15.8; Pf growth 48h: 12.3%

What do the screens show for `Cc1ccc(N2C(=O)c3n[nH]c(C)c3C2c2ccco2)cc1` (centres undefined)?
Pf growth 96h: -8.0%; CHX counter: 37.0*; SARS PLpro yeast: -5.3%; AMA1 RON2 block: 11.2%; Shiga toxin inh: 72.5*; Pf growth 48h: 41.7%

What do the screens show for `CCC(Sc1nc2ccccc2s1)C(=O)Nc1cc(C)on1` (centres undefined)?
Pf growth 96h: inconclusive; CHX counter: 1.2; SARS PLpro yeast: -15.5%; AMA1 RON2 block: 1.0%; Shiga toxin inh: 3.8; Pf growth 48h: inconclusive

What do the screens show for `COC(=O)c1ccc(NC(=O)CCCCCn2nnc3ccccc3c2=O)cc1`?
Pf growth 96h: 3.29µM*; CHX counter: 7.5; SARS PLpro yeast: -3.3%; AMA1 RON2 block: -6.3%; Shiga toxin inh: 9.6; Pf growth 48h: 5.22µM*

How did CCOC(=O)C1CCCN(c2c(C(=O)c3ccc(C)cc3)cnc3ccc(OCC)cc23)C1 (centres undefined) do in these assays?
CHX counter: -2.0; Shiga toxin inh: 0.8

How did CCCC/C=C/C(NC(=O)CCc1ccccc1)c1ccccc1 (centres undefined) do in these assays?
Pf growth 96h: 8.28µM*; CHX counter: -1.1; SARS PLpro yeast: -35.7%; AMA1 RON2 block: 22.5%; Shiga toxin inh: -13.0; Pf growth 48h: inconclusive

Results for CCN(CC(=O)NCc1cccs1)C(=O)c1ccc(S(=O)(=O)Nc2ccccc2Cl)cc1 ?
Pf growth 96h: -19.4%; SARS PLpro yeast: 8.1%; AMA1 RON2 block: 15.4%; Pf growth 48h: inconclusive

How did Cc1cc(F)ccc1-c1cc(C(=O)NCc2cccc(C(F)(F)F)c2)[nH]n1 do in these assays?
AMA1 RON2 block: -3.0%

What do the screens show for `Cc1cc(OCC(=O)c2ccc(F)cc2)ccc1N1C(=O)CCC1=O`?
Pf growth 96h: 9.28µM*; CHX counter: -1.3; SARS PLpro yeast: 1.9%; AMA1 RON2 block: 1.2%; Shiga toxin inh: -1.6; Pf growth 48h: 2.1%

What do the screens show for `Cc1ccc2c(c1)N(C(=O)CCC(=O)N1CCC(C(N)=O)CC1)CC(C)O2` (centres undefined)?
Pf growth 96h: 13.1µM*; CHX counter: -1.7; SARS PLpro yeast: -1.1%; AMA1 RON2 block: 30.6%; Shiga toxin inh: 7.9; Pf growth 48h: -5.2%

How did CCOC(=O)c1c(C)[nH]c(N=Nc2ccc(C)cc2C)c1C do in these assays?
Pf growth 96h: 46.6%; CHX counter: 36.6*; SARS PLpro yeast: 1.6%; AMA1 RON2 block: -1.6%; Shiga toxin inh: 182.6*; Pf growth 48h: 0.0%

How did CS(=O)(=O)N1CCc2cc(C(=O)N3CCCCC3)ccc21 do in these assays?
Pf growth 96h: -6.9%; CHX counter: -0.8; SARS PLpro yeast: -5.0%; AMA1 RON2 block: 3.9%; Shiga toxin inh: 0.4; Pf growth 48h: 4.3%

What do the screens show for `Cc1ccc(N2CC(NC(=O)C3CC3)CC2=O)cc1` (centres undefined)?
Pf growth 96h: -0.9%; SARS PLpro yeast: -0.5%; AMA1 RON2 block: 12.7%; Pf growth 48h: 5.1%

Results for CCOc1ccc(C2/C(=C(/O)c3ccc(S(=O)(=O)N4CCCCC4)cc3)C(=O)C(=O)N2CCCOC)cc1OC (centres undefined) ?
Pf growth 96h: 3.7µM*; CHX counter: -2.3; SARS PLpro yeast: -3.1%; AMA1 RON2 block: -9.9%; Shiga toxin inh: -11.3; Pf growth 48h: inconclusive
